High-throughput results: PubChem BioAssay, National Center for Advancing Translational Sciences (NCATS)
This is a sample that favours compounds with a hit; in the whole collection about 2.2% have one here.
Abeta yeast res = qHTS for compounds that reverse cellular toxicity of Amyloid beta (A-beta) peptide in yeast: Primary Screen; yeast expressing A-beta42, growth rescue, OD600, 48 h; response scale: 0% DMSO, 100% iron-clioquinol control; Potency, µM (series often up to 46.1 µM), actives largely listed as activators; actives 0.063% (n = 410,000); note: nearly all actives have a fitted effect of over 55% in size
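Yeast A-beta toxicity model in growth medium with pinned compounds, 48 h at 30 C; growth read as absorbance at 600 nm. Normalized to FeCl3/clioquinol equimolar mix (positive) and DMSO (negative).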
TDP-43 yeast inh = qHTS of TDP-43 Inhibitors | TDP-43 expressing yeast growth rescue, BacTiter-Glo, 24 h | Potency, µM (series often up to 46.1 µM), without a hit: top-dose growth rescue (activation), usual class: activators | actives 1.8% (n = 410,000) | AID 652104, 2013; note: % of control where 0% means no effect; nearly all actives have a fitted effect of over 50% in size
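Cell-based yeast growth screen: TDP-43 expression induced in galactose, inoculum OD600=0.02 after raffinose pregrowth to mid-log. Read-out BacTiter-Glo luminescence at 24 hr, 30 deg C; inhibition of toxicity seen as signal increase.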
FUS yeast rescue = qHTS for Suppressors of FUS Proteinopathy: Primary screen using FUS-linked yeast assay; Potency, µM (highest dose often 76.6 µM), most hits filed as activators; actives 0.24% (n = 390,000); S. cerevisiae FUS-expressing, growth rescue, OD600, 24 h;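 note: plate controls were DMSO vehicle for no effect and reference control for full effect; nearly all actives have a fitted effect of over 55% in size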
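Galactose (2%) drives FUS expression in yeast precultured in raffinose; seeding density OD 0.005. Test compounds incubated 24hr at 30C and 99% humidity before absorbance at 600 nm was measured.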
Mito fusion yeast = qHTS Assay for Small Molecule Inhibitors of Mitochondrial Division or Activators of Mitochondrial Fusion; S. cerevisiae fusion-defective mutant growth rescue, CellTiterGlo 48 h; Potency, µM (doses to about 46.1 µM), without a hit: at the top dose growth rescue (activation), hits mostly activators; actives 0.23% (n = 320,000); AID 485298, 2010; note: % of control where 0% means no effect; nearly all actives have a fitted effect of over 45% in size
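Luminescent cell viability in 1536-well qHTS format served as the measure of rescued growth in ts fusion-mutant S. cerevisiae cultured on non-fermentable YPEG for 48 hours at 37C.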
aSyn yeast inh = qHTS of alpha-syn Inhibitors. Yeast expressing alpha-synuclein, growth rescue, BacTiter-Glo, 24 h. Potency, µM (top dose mostly 46.1 µM), without a hit: at the highest dose growth rescue (activation), most hits filed as activators. actives 0.14% (n = 370,000). AID 652106, 2013; note: % of control where 0% means no effect; nearly all actives have a fitted effect of over 65% in size
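Galactose-induced alpha-syn yeast (OD600=0.02, raffinose-pregrown) + pinned cpd, 24 hr, 30 deg C; growth by BacTiter-Glo luminescence. Growth restoration scores as activation.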
Active calls of the source: *; [ ] = dose if it differs, or a comment. Calls come from the whole dose curve; as a rule, active = well fitted curve in the direction sought with a large enough effect; inconclusive = small, poorly fitted or top-dose-only effect, or another doubt; inactive = no such curve, though single readings can be large; an effect the other way counts as inactive or inconclusive. Potency is the fitted concentration of half-maximal effect.

Screening Nc1ccc(C#Cc2ccc3c(=O)c4ccccc4oc3c2)cc1 returned Abeta yeast res inactive, TDP-43 yeast inh 35µM*, FUS yeast rescue inactive, Mito fusion yeast 0% and aSyn yeast inh -1%.
Screening Cc1nc2ccccc2nc1OCc1cccc(Cl)c1 returned Abeta yeast res inactive, TDP-43 yeast inh 13µM*, FUS yeast rescue inactive, Mito fusion yeast 8% and aSyn yeast inh 5%.
Screening Cc1ccc(CS(=O)(=O)c2ncc(Cl)c(C(=O)Nc3nc4ccc(C)cc4s3)n2)cc1 returned Abeta yeast res inactive, TDP-43 yeast inh inconclusive and FUS yeast rescue inactive.
For O=C(O)c1ccc(N2C(=O)CSC2=S)cc1 the results were Abeta yeast res inactive, TDP-43 yeast inh inconclusive, FUS yeast rescue inactive and aSyn yeast inh 10µM*.
`COc1ccc([C@H]2CC(=O)C=C(c3ccc4c(c3)OCCO4)C2)cc1` gave Abeta yeast res inactive, TDP-43 yeast inh inconclusive, FUS yeast rescue inactive, Mito fusion yeast inconclusive and aSyn yeast inh 0%.
`COc1ccc(N2C(=O)c3ccccc3NC2c2ccc(OC)c(COc3ccccc3F)c2)cc1` (stereo not given) gave aSyn yeast inh -5%.
`CC(C)N1CCCCC(NC(=O)c2cccc(C(F)(F)F)c2)C1=O` (stereo not given) gave FUS yeast rescue inactive.
Screening O=C1NCc2c1c1c3ccccc3[nH]c1c1[nH]c3ccccc3c21 returned aSyn yeast inh 5%.
`O=C(CCOc1ccccc1)NO` gave aSyn yeast inh 2%.
`COc1ccc(S(=O)(=O)Nc2c(C(=O)O)[nH]c3ccccc23)cc1` gave Abeta yeast res inactive, TDP-43 yeast inh 1%, FUS yeast rescue inactive, Mito fusion yeast 3% and aSyn yeast inh -1%.
CCN1C=C(Cc2ccc(OC)cc2)C2=C(C1)C(c1ccc(OC)cc1)C(C#N)=C(N)O2 (stereo not given) was read as Abeta yeast res inactive, TDP-43 yeast inh -5%, FUS yeast rescue 35µM*, Mito fusion yeast 9% and aSyn yeast inh 2%.
For COc1ccc(/C=C/C(=O)c2ccc3c(c2)OCCO3)cc1[N+](=O)[O-] the results were Abeta yeast res inactive, TDP-43 yeast inh 13µM*, FUS yeast rescue inactive, Mito fusion yeast -4% and aSyn yeast inh 0%.
CCOC(=O)c1c(N)sc2c1CCC1C(=O)N(C3CCCCC3)C(=O)C21 (stereo not given) was read as Abeta yeast res inactive, TDP-43 yeast inh -15%, FUS yeast rescue 28µM*, Mito fusion yeast 11% and aSyn yeast inh 0%.
Screening CCOC(=O)[C@@H]1[C@H]2COc3ccc(Br)cc3[C@@H]2N2C(=O)N(c3ccccc3)C(=O)[C@@]12C returned Abeta yeast res inactive, TDP-43 yeast inh 35µM*, FUS yeast rescue inactive, Mito fusion yeast 1% and aSyn yeast inh inconclusive.
For Nc1[nH]c(C(=O)c2ccccc2)c(-c2ccc(Cl)cc2)c1C(=O)NCCC1=CCCCC1 the results were FUS yeast rescue inactive.
Screening Cc1ccccc1-n1c(SCC(=O)c2cc(C)n(C)c2C)nnc1-c1cccnc1 returned Abeta yeast res inactive, TDP-43 yeast inh -9%, FUS yeast rescue inactive, Mito fusion yeast 7% and aSyn yeast inh 1%.
`COc1ccc(OC)c(/C=C/c2sc3ccccc3[n+]2C)c1` gave aSyn yeast inh 7%.
Cc1nc(Nc2ccccc2F)c2oc3ccccc3c2n1 was read as Abeta yeast res inactive, TDP-43 yeast inh 2.5µM*, FUS yeast rescue inactive, Mito fusion yeast -9% and aSyn yeast inh 0%.
`Cn1nnnc1N=N/C(=N/Nc1ccccc1)c1ccccc1` gave Abeta yeast res inconclusive, TDP-43 yeast inh inconclusive, FUS yeast rescue inactive, Mito fusion yeast 6% and aSyn yeast inh 3.2µM*.
For CCOc1ccc(NS(=O)(=O)c2ccc(-c3cnc(C4CC4)o3)cc2)cc1 the results were TDP-43 yeast inh 35µM*, FUS yeast rescue inconclusive, Mito fusion yeast -11% and aSyn yeast inh inconclusive.
For COc1ccc(OCC(=O)Nc2cccc3cccnc23)cc1 the results were Abeta yeast res inactive, TDP-43 yeast inh 13µM*, FUS yeast rescue inactive and Mito fusion yeast 17%.
For Cc1ccc2c(=O)c(C(=O)c3cccc(Cl)c3)cn(CC(=O)NC3CCCCC3)c2n1 the results were Abeta yeast res inactive, TDP-43 yeast inh 2% and FUS yeast rescue inactive.
Screening Cc1c(CCNC(=O)Cc2ccccc2)sc2nc(-c3ccc(F)cc3)nn12 returned Abeta yeast res inactive, TDP-43 yeast inh 10µM* and FUS yeast rescue inactive.
`CCOC(=O)c1c(NC(=O)c2cc(-c3ccc(Br)cc3)on2)sc(C)c1C` gave Abeta yeast res inactive, TDP-43 yeast inh 9% and FUS yeast rescue inactive.
Screening Oc1ccc(CNc2ccccc2Br)c2cccnc12 returned FUS yeast rescue 18µM*.
CC1(C(=O)N2CCN(c3ccccc3)CC2)CC1(Cl)Cl (stereo not given) was read as Abeta yeast res inactive, FUS yeast rescue inactive, Mito fusion yeast 2% and aSyn yeast inh 3%.
Screening COc1cccc(C(=O)Nc2ccccc2)c1 returned Abeta yeast res inactive, TDP-43 yeast inh -25%, FUS yeast rescue inactive, Mito fusion yeast -3% and aSyn yeast inh 2%.
For O=C(Oc1ccc(/C=N/O)cc1)c1ccccc1 the results were Abeta yeast res inactive, TDP-43 yeast inh 11µM*, FUS yeast rescue inactive, Mito fusion yeast 1% and aSyn yeast inh -4%.
`Fc1c(F)c(F)c(CSc2nc3ccccc3[nH]2)c(F)c1F` gave Abeta yeast res inactive, TDP-43 yeast inh 11µM*, FUS yeast rescue inactive, Mito fusion yeast 3% and aSyn yeast inh -11%.
For O=C(NC1CC1)C1=C[C@@H](c2csc3ccccc23)C[C@@H](OCc2ccc(CO)cc2)O1 the results were Abeta yeast res inactive, TDP-43 yeast inh 14µM*, FUS yeast rescue inconclusive, Mito fusion yeast 2% and aSyn yeast inh 29%.
Screening Oc1cccc(Nc2nc(-c3ccccc3)nc3ccccc23)c1 returned Abeta yeast res inactive, TDP-43 yeast inh -7%, FUS yeast rescue inactive, Mito fusion yeast 18% and aSyn yeast inh 12%.
For CC(=O)c1ccc(NC(=O)c2c(C)nn(-c3ccccc3)c2Cl)cc1 the results were Abeta yeast res inactive, TDP-43 yeast inh 11µM*, FUS yeast rescue inactive, Mito fusion yeast 2% and aSyn yeast inh 8%.
